Molecules are shown by their SMILES. The whole screen tested about 310,000 compounds, of which about 14,000 (4.5%) showed an effect of 50% or more. The effect is printed as a negative number. Many of the other results were omitted from the sample, so strong results are more common in it than they were.
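Further: peak tail current of the secondary pulse compared with the same well before compound.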

For the experiment, the target named is human ether-à-go-go-related gene (hERG) potassium channel (human, UniProt Q12809). Description: primary screen, population patch clamp on CHO cells stably expressing hERG; higher = less effect of the substance.
Sequence of human ether-à-go-go-related gene (hERG) potassium channel (Q12809 whole entry, looked up): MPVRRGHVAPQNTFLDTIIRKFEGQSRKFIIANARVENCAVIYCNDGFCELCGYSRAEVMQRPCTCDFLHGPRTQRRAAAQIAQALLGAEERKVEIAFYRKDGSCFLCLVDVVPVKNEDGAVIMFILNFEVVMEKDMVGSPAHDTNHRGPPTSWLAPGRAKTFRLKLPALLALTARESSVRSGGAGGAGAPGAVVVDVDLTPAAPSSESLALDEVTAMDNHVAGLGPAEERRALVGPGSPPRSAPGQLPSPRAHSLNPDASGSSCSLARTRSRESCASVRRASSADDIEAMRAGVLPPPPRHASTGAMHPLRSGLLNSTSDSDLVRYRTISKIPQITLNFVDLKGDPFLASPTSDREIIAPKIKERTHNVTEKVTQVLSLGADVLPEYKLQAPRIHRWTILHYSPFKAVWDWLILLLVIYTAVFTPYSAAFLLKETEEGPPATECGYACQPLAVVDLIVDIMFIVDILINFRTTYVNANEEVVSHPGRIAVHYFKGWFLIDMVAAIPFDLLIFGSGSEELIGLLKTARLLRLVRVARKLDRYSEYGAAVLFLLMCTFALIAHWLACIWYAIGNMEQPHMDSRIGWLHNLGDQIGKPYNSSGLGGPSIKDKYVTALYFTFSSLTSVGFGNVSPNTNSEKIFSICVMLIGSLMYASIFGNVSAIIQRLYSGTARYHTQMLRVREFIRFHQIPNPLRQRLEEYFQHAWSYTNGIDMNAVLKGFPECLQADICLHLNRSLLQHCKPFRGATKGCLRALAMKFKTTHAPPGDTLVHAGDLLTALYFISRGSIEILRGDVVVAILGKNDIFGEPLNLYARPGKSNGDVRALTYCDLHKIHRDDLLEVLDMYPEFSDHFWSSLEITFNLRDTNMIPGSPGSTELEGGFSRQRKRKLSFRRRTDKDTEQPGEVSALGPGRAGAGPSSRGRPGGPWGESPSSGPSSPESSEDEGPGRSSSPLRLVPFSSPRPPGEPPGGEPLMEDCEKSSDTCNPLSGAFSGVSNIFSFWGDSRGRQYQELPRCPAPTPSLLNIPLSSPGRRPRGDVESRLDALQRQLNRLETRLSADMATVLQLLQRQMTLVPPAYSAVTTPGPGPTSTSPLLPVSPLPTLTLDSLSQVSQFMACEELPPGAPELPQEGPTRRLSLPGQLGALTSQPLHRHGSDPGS
For `COc1ccc([C@@H]2CC(=O)c3c(O)cc(O)cc3O2)cc1O`, the “hERG current change (%, negative = inhibition) at 10uM” value amounted to 5.19%. On to `COc1ccc2nc(/C=N/NC(=O)CCCCCNC(=O)OC(C)(C)C)ccc2c1`, for which the “hERG current change (%, negative = inhibition) at 10uM” value was -0.0758%. As for `O=C(O)c1ccc(NS(=O)(=O)c2ccc(NC(=O)c3ccccc3Cl)cc2)cc1`, the “hERG current change (%, negative = inhibition) at 10uM” value is recorded as 19%. For `Cn1c(C(=O)NCCN2CCc3ccccc3C2)cc2c(=O)n(C)c3ccccc3c21`, the “hERG current change (%, negative = inhibition) at 10uM” value is -11.8%. With `C#CCn1cnc2c(cnn2-c2ccc(C)c(C)c2)c1=O`, the “hERG current change (%, negative = inhibition) at 10uM” value is on record as 3.21%. For `Cc1nn(C(=O)c2ccco2)c(C)c1Sc1ccc([N+](=O)[O-])cc1`, the “hERG current change (%, negative = inhibition) at 10uM” value was 20.8%.

With `CC1CCc2nc3ccc(S(=O)(=O)N4CCC(C(=O)NCc5ccccc5Cl)CC4)cc3c(C(=O)O)c2C1` (stereo not shown), the “hERG current change (%, negative = inhibition) at 10uM” value turned out to be 7.04%. `COc1ccccc1CNC(=O)C1COc2ccccc2O1` (stereo not shown): the “hERG current change (%, negative = inhibition) at 10uM” value stood at -15.1%.

As for `CC(CCc1ccccc1)NCC(O)COc1ccccc1` (stereo not shown), the “hERG current change (%, negative = inhibition) at 10uM” value is reported as -73.4%. In the case of `Cc1cc(C(=O)NC(C)c2ccccc2)c2cc(F)ccc2n1` (stereo not shown) it was 3.06%; in that of `CC(C)Nc1nc(NC(C)C)nc(OCCOC(=O)Nc2ccccc2)n1`, -24.5%. Regarding `COc1ccc(NC(=O)COC(=O)CN2C(=O)NC(C)(C)C2=O)cc1`, the “hERG current change (%, negative = inhibition) at 10uM” value was 2.55%. In the case of `COc1cccc2cc(C(C)N(CCCN3CCOCC3)C(=S)Nc3cccc(C)c3)oc12` (stereo not shown), the “hERG current change (%, negative = inhibition) at 10uM” value is 14.8%.

As for `O=C(c1ccc(C(F)(F)F)cc1)C1CCCN(Cc2cccn2-c2ncccn2)C1` (stereo not shown), the “hERG current change (%, negative = inhibition) at 10uM” value is recorded as -80.3%. On to `COC(=O)c1ccccc1NC(=O)CN1CCC(NC(=O)c2ccccc2C)CC1`, for which the “hERG current change (%, negative = inhibition) at 10uM” value amounted to -39.9%. The result for `O=C(NC(NNc1ccc([N+](=O)[O-])cc1)(C(F)(F)F)C(F)(F)F)c1ccc(F)cc1` reads -2.67%; that for `CC1CN(CCOc2ccc(Cl)cc2Cl)CC(C)O1.O=C(O)C(=O)O` (stereo not shown), -24.6%. Turning to `C=CCn1c(O)c(C(CC)=NCc2cc(OC)cc(OC)c2)c(=O)[nH]c1=O`, the “hERG current change (%, negative = inhibition) at 10uM” value is on record as -59%. Regarding `O=C1c2ccccc2C(=O)N1CCc1nc2ccccc2c(=O)n1Cc1ccco1`, the “hERG current change (%, negative = inhibition) at 10uM” value is -61.8%.

Consider `O=C(CSc1nc2ccccc2c(=O)n1Cc1ccco1)N1CCCCCC1`, for which the “hERG current change (%, negative = inhibition) at 10uM” value was -76.4%. On to `COc1ccc(C(=O)Nc2ccccc2C(=O)NCC2CCCO2)cc1` (stereo not shown), for which the “hERG current change (%, negative = inhibition) at 10uM” value is 4.28%.

For `CC1N(C)c2cc(NC(=O)c3ccco3)ccc2C1(C)C` (stereo not shown), the “hERG current change (%, negative = inhibition) at 10uM” value is recorded as -13.9%. The result for `CC(On1nnc2ccccc21)C(=O)N1CCN(Cc2ccccc2)CC1` (stereo not shown) reads 18.2%. With `COc1ccc(C2/C=C\CN(S(=O)(=O)c3ccc4ccccc4c3)CC(=O)N2Cc2ccc(F)cc2)cc1` (stereo not shown), the “hERG current change (%, negative = inhibition) at 10uM” value is on record as 8.33%. In the case of `O=C(NCc1cccnc1)c1cccc2c1C(=O)N(Cc1cccnc1)C2` it was -11%; in that of `Cc1c(N=Cc2c(O)n(CCc3ccc(F)cc3)c(=O)[nH]c2=O)c(=O)n(-c2ccccc2)n1C`, -61.9%. For the compound `Cc1onc(-c2ccccc2Cl)c1C(=O)OCC(=O)N1CCN(c2ccccc2)CC1`, the “hERG current change (%, negative = inhibition) at 10uM” value came out at -16.1%. In the case of `O=C(O)C1=C[C@@H](C2CC2)C[C@@H](OCc2ccc(CO)cc2)O1` it was 21.4%.

With `Cc1c(CCO)c(=O)[nH]n1C(=O)c1c(F)cccc1F`, the “hERG current change (%, negative = inhibition) at 10uM” value was -1.76%. For `NC(=S)N1OC[C@@H]2COc3ccc4ccccc4c3[C@@H]21`, the “hERG current change (%, negative = inhibition) at 10uM” value amounted to 4.27%.

As for `CC1CC(C)CN(C(=O)c2cc(-c3ccccn3)nc3ccccc23)C1` (stereo not shown), the “hERG current change (%, negative = inhibition) at 10uM” value came out at -6.19%.

Take `O=C(COC(=O)c1cc(S(=O)(=O)N2CCOCC2)cs1)c1ccccc1`: the “hERG current change (%, negative = inhibition) at 10uM” value is -0.734%. With `CCCCN(C)CCCNC(=O)c1cn(CC)c2ccc(S(=O)(=O)N3CCOCC3)cc2c1=O`, the “hERG current change (%, negative = inhibition) at 10uM” value is reported as 10.3%. `CCn1ncc(Br)c1C(=O)Nc1ccc(Cl)cn1`: the “hERG current change (%, negative = inhibition) at 10uM” value came out at -7.49%. For the compound `Cc1nn(-c2ccccc2)c(N)c1Sc1ccc([N+](=O)[O-])cc1`, the “hERG current change (%, negative = inhibition) at 10uM” value was -75.2%.

As to `CCn1nc(C)cc1C(=O)N1CCCC(C(=O)c2ccccc2SC)C1` (stereo not shown), the “hERG current change (%, negative = inhibition) at 10uM” value stood at -1.16%. As for `CC(=O)c1c(C)nc(-c2ccc(Cl)cc2)nc1NC(=O)C(C)C`, the “hERG current change (%, negative = inhibition) at 10uM” value is -9.25%. Regarding `Cc1ncc(CN2CCCC(CCC(=O)NCc3ccccc3F)C2)s1` (stereo not shown), the “hERG current change (%, negative = inhibition) at 10uM” value is reported as 17.8%. In the case of `COc1ccc(CN(CCC(c2ccccc2)C2CCOC(C)(C)C2)C(C)=O)cc1` (stereo not shown) it was -11.6%; in that of `COc1ccc(OCC(=O)N2CCN(C(=O)COc3ccccc3)CC2)cc1`, -47.5%; in that of `O=C(O)C(=O)O.c1cncc(CNCCc2ccc3c(c2)OCO3)c1`, 8.84%. As to `Cc1cc(Cl)ccc1OCC(O)CN1C(C)CCCC1C.Cl` (stereo not shown), the “hERG current change (%, negative = inhibition) at 10uM” value is on record as -73.2%. The result for `CCn1cc(CN2CCN(CCc3ccccc3)C(CCO)C2)c(C)n1` (stereo not shown) reads -31%.
